Hits are enriched below; roughly 2.4% of the tested compounds scored in any of these assays.
M1 ag: human M1 muscarinic receptor agonism. CHO-K1 hM1, Fluo-8 calcium fluorescence, agonist mode; 0% DMSO, 100% acetylcholine EC100. actives 0.33% (n = 360,000). AID 588814. activation, % at 3 µM;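 active = activation above the run's mean compound activation plus 3 SD, cut at about 16% in these data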;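 also: peak over basal fluorescence ratio within a 140 s kinetic read after compound addition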
Target sequence (P11229 whole entry, looked up): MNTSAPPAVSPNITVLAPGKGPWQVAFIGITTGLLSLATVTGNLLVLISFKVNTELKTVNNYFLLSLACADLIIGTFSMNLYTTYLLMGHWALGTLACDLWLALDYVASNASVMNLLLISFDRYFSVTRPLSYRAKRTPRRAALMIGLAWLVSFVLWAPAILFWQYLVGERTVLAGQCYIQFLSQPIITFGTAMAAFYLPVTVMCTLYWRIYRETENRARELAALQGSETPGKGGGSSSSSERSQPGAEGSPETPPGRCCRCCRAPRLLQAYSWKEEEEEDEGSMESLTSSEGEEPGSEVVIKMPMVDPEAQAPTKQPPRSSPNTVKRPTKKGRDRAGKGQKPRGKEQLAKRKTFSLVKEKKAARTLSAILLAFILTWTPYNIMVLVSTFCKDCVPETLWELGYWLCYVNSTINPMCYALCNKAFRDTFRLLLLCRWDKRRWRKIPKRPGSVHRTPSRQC
CHO-K1 Ca PAM: nonselective activator or artifact in parental CHO-K1 calcium assay; ATP EC20, Fluo-8 calcium fluorescence; 0% at ATP EC20, 100% at ATP max; activation, % at 3 µM; actives 0.02% (n = 360,000); AID 602247;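 active = activation above the run cutoff, the mean activation of all test compounds plus 3 SD, cut at about 40% in these data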;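 also: peak over basal fluorescence ratio in a 140 s read after ATP addition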
M1 PAM: potentiates human M1 receptor response to acetylcholine | CHO-K1 hM1, Fluo-8 calcium fluorescence, ACh EC20; 0% = ACh EC20, 100% = maximal ACh | P11229 | actives 0.088% (n = 360,000) | activation, % at 3 µM; in the data active = activation above about 19%, passing the limit was not always enough
CHO-K1 Ca antag: M1 antagonist counterscreen hit in parental CHO-K1 cells; ATP-induced calcium, Fluo-8 fluorescence; inhibition, % at 3 µM; actives 0.6% (n = 360,000);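 active = inhibition above a per-plate cutoff, the plate's mean sample inhibition plus 3 SD, cut at about 24% in these data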;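 also: 0% = DMSO plus EC80 ATP and 100% = DMSO alone without ATP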
M1 antag: human CHRM1 antagonism | P11229 | CHO-K1 hM1, Fluo-8 calcium fluorescence, ACh EC80 antagonist | inhibition, % at 3 µM | actives 1.3% (n = 360,000);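 active = percent inhibition above its own plate's cutoff, namely the mean of that plate's compound wells plus 3 SD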;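 also: peak over basal fluorescence ratio during 140 s after agonist addition; 0% = ACh EC80 plus DMSO and 100% = DMSO alone without agonist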
CHO-K1 Ca ag: M1 agonist counterscreen hit in parental CHO-K1 cells | Fluo-8 calcium fluorescence; scaled to maximal ATP response, vehicle zero | activation, % at 3 µM | AID 602248 | actives 0.48% (n = 360,000); in the data active = activation above about 15%;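 also: untransfected CHO-K1 host cells lacking M1 receptor as counterscreen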
* marks the source's active call; other numbers are inactive results; x = no result shown.

SMILES	M1 ag	CHO-K1 Ca PAM	M1 PAM	CHO-K1 Ca antag	M1 antag	CHO-K1 Ca ag
O=c1c2ccccc2sc2ccc(C#CC3(O)CCCCC3)cc12	-7	2	-5	-9	5	0
CCCCOc1ccc(Br)cc1/C(C)=N/NC1=NCCN1	-4	8	-22	2	73*	1
COc1ccc2c(c1)OC[C@H]1[C@H]2N2C(=O)c3ccccc3NC(=O)[C@@]2(C)[C@H]1c1ccccc1	-6	23	-31	-10	75*	1
Cc1ccc(NC(=O)COc2ccc3c(c2)OCO3)c(Cl)c1	7	11	27*	-12	-13	1
CCN1C=C(C(C)=O)C(=O)CC1	-1	8	7	-12	-11	1
C[C@H](CO)N1C[C@H](C)[C@@H](CN(C)Cc2ccc(Oc3ccccc3)cc2)Oc2cc(Br)ccc2S1(=O)=O	4	-9	7	1	-5	0
CCc1sc(C(=O)N2CCN(C(=O)c3ccccc3)CC2)cc1C	-7	9	5	-10	-2	0
NN=C(c1ccccc1)c1ccccc1	-4	-10	12	0	-8	0
Cc1ccccc1OCC(=O)Nc1ccc(N2CCN(C)CC2)c(Cl)c1	-13	-8	-32	-9	45*	5
CCOC(=O)C1CCN(C(=O)c2cccc(C(=O)N3CCC(C(=O)OCC)CC3)c2)CC1	4	14	-1	-19	1	1
FC(F)(F)c1cccc(NC(=S)NCc2ccc(Cl)cc2)c1	2	9	-16	22	23	17*
Cc1c(N=c2scc(-c3ccccc3)n2C)c(=O)n(-c2ccccc2)n1C	-6	14	-24	-12	98*	2
CCOC(=O)C1(C)CCCCN1C(=O)c1ccc(N(C)C)cc1 (stereo not drawn)	0	-3	10	18	-13	0
COc1ccccc1CN1C2CCCC1CC(NC(=O)/C=C/c1ccccc1)C2 (stereo not drawn)	-13	20	-32	-15	62*	1
c1ccc(-c2cn(-c3ccccc3)c3[n+]2CCCS3)cc1	-8	-10	-6	1	7	0
O=C(Cc1ccc([N+](=O)[O-])cc1)Nc1cc(C(F)(F)F)cc(C(F)(F)F)c1	0	-21	-13	29*	29	3
Cn1c2ccccc2c2cc(C(=O)N3CCN(CCO)CC3)sc21	-5	-6	4	24*	0	0
Cc1noc(C)c1C(=O)OCC(=O)NC1CC1	0	-5	-6	10	14*	0
COc1ccc(CSc2nc(C)cc(=O)[nH]2)cc1Br	-3	18	4	-3	-7	19*
FC(F)(F)c1nc2nc(Cl)c(Cl)nc2[nH]1	0	7	4	-6	-15	-1
Cc1ccc2nc(Nc3ccc(C)c(C)c3)c3nncn3c2c1	-1	-6	-1	-1	-2	1
OC(COc1ccccc1)CN1CCCCC1 (stereo not drawn)	-4	26	3	-22	-13	2
CCCCC1(c2ccc(F)cc2)NC(=O)N(CC(=O)Nc2ccc(N3CCOCC3)cc2)C1=O (stereo not drawn)	16*	26	9	-10	-2	8
O=C(COC(=O)[C@@H]1CCCN1S(=O)(=O)c1ccccc1F)NCc1ccc2c(c1)OCO2	1	10	8	-6	-8	5
CCN(CC(=O)NC1CCS(=O)(=O)C1)c1ccc([N+](=O)[O-])cc1C#N (stereo not drawn)	0	-14	10	3	4	0
CCN(CC)CCC(O)(c1ccccc1)C1CCCCC1 (stereo not drawn)	-10	1	-30	-4	100*	0
